Measured values: PubChem BioAssay (EPA / NIEHS)
Active and inactive are the calls of the source. The calls were made as follows: active = hit-call score of the fitted dose curve at least 0.9, where 1 is the maximum; inactive = score below 0.9.

Assays:
[1] = APR_HepG2_CellLoss_72hr: Apredica 72-hour HepG2 Assay for Cell Loss (AID 2282915); conditions: high-content imaging
Procedure, shortened: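 Cell number comes from Hoechst 33342-labelled nuclei, imaged at 20x after 3.7% formaldehyde fixation. Dosing was 0.39–200 uM, ten concentrations in duplicate, 0.5% DMSO final, for 72 h. Bidirectional fit relative to DMSO baseline.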

[2] = APR_HepG2_P-H2AX_72hr: Apredica 72-hour HepG2 Assay for H2AX Phosphorylation (AID 2282916); conditions: imaging, actives raise or lower the signal;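 also: phospho-histone H2A.x immunostain intensity per cell marking DNA damage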
Procedure, shortened: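 HepG2 cells treated 72 h at 0.39–200 uM, 0.5% DMSO final, duplicates. Formaldehyde-fixed, Triton-permeabilised, immunostained for phospho-H2A.x with Hoechst; fluorescence imaged at 20x, bidirectional fit versus DMSO.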

[3] = APR_HepG2_MitoMembPot_72hr: Apredica 72-hour HepG2 Assay for Mitochondrial Membrane Potential (AID 2282917); conditions: imaging, actives raise or lower the signal
Procedure, shortened: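 Membrane potential read by MitoTracker Red CMXRos (250 nM, 30 min, pre-fixation) fluorescence imaging of HepG2 after 72 hr exposure. Ten concentrations, 0.39–200 uM, duplicate wells, 0.5% DMSO; fitted in both directions against DMSO baseline.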

[4] = APR_HepG2_MitoticArrest_72hr: Apredica 72-hour HepG2 Assay for Mitotic Arrest (AID 2282918); conditions: high-content imaging, actives raise or lower the signal
Procedure, shortened: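 Using high-content imaging of fixed HepG2 cells, phospho-histone H3 signal was measured following a 72 hr incubation with ten-point compound dilutions up to 200 uM. DMSO served as the negative control and baseline for bidirectional curve fitting.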

[5] = APR_HepG2_MicrotubuleCSK_72hr: Apredica 72-hour HepG2 Assay for Microtubule CSK Stabilty (AID 2282919); conditions: HepG2 microtubule cytoskeleton, high-content imaging, actives raise or lower the signal
Procedure, shortened: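 Read-out is tubulin fluorescence intensity from high-content imaging of HepG2 cells, with nuclei identified by Hoechst 33342. Treatment lasts 72 h at 0.39–200 uM, and curves are fitted bidirectionally against the DMSO negative control.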

[6] = APR_HepG2_P-H2AX_24hr: Apredica 24-hour HepG2 Assay for H2AX Phosphorylation (AID 2282920); conditions: high-content imaging, actives raise or lower the signal
Procedure, shortened: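 Human HepG2 liver cells, treated 24 hr with test chemicals (0.39–200 uM, final DMSO 0.5% v/v), are fixed and co-stained for phospho-H2A.x and c-Jun with Hoechst. Imaged intensity is fitted in both directions against DMSO controls.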

[7] = APR_HepG2_StressKinase_72hr: Apredica 72-hour HepG2 Assay for Stress Kinase (AID 2282921); conditions: HepG2 stress kinase (phospho-c-Jun) imaging, actives raise or lower the signal
Procedure, shortened: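 HepG2 cells treated 72 hr with 0.39–200 uM compound, 0.5% v/v DMSO, duplicate wells. After formaldehyde fixation and Triton permeabilization, stained with anti-phospho-c-Jun (1:500) and Cy3 secondary, imaged at 20x. Fitted in both directions against DMSO.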

[8] = APR_HepG2_p53Act_72hr: Apredica 72-hour HepG2 Assay for p53 Activation (AID 2282923); conditions: high-content imaging, actives raise or lower the signal;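 also: average cellular p53 protein immunofluorescence intensity in HepG2 cells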
Procedure, shortened: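 HepG2 cells exposed 72 h to 0.39–200 uM in 0.5% DMSO, duplicates. Fixed, permeabilized cells immunostained for p53 (Cy5) with Hoechst; imaged at 20x, fluorescence analyzed bidirectionally against DMSO.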

[9] = ATG_CRE_CIS: Attagene CIS-FACTORIAL HepG2 Assay for human cAMP Responsive Element (CRE) binding protein 3 (AID 2282926); conditions: HepG2 CRE cis-reporter, Attagene multiplexed mRNA; actives raise or lower the signal
Procedure, shortened: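 Transfected HepG2 were treated for 24 hours, then RNA was extracted and reporter cDNA amplified with sequence-specific primers. Labelled fragments were separated by capillary electrophoresis, and the CRE signal was fitted bidirectionally with DMSO as baseline.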

[10] = target: CCAAT/enhancer-binding protein beta (Homo sapiens) (UniProt P17676); experiment: ATG_C_EBP_CIS: Attagene CIS-FACTORIAL HepG2 Assay for human CCAAT/Enhancer Binding Protein (C/EBP) beta (AID 2282927); conditions: HepG2 Attagene cis-factorial transcription factor reporter; actives raise or lower the signal
Procedure, shortened: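 Changes in reporter mRNA, rather than exogenous chimeric receptor activity, reflect native C/EBP signalling in transfected HepG2 cells dosed for 24 h; transcripts are detected by RT-PCR and capillary electrophoresis.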

[11] = ATG_CMV_CIS: Attagene CIS-FACTORIAL HepG2 Assay for human CMV (Internal Marker) (AID 2282928); conditions: HepG2 CMV promoter reporter, transcription factor profiling; actives raise or lower the signal;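 also: endpoint acts as a background internal control marker rather than a target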
Procedure, shortened: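 HepG2 cells transiently transfected with multiple cis-regulated reporter units; 24 h compound exposure. Reporter mRNA quantified by RT-PCR, 6-FAM primer-extension labeling, HpaI digestion and capillary electrophoresis; bidirectional fitting against DMSO baseline.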

[12] = ATG_DR4_LXR_CIS: Attagene CIS-FACTORIAL HepG2 Assay for human Liver X Receptor (LXR), DR4 submotif (AID 2282929); conditions: HepG2 Attagene DR4 cis-reporter, mRNA transcription; actives raise or lower the signal
Procedure, shortened: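 After transient transfection with multiplexed cis-promoter reporter units, HepG2 cells received test chemicals for 24 h. Reporter mRNA induction, detected by fluorescence after RT-PCR and capillary electrophoresis, was scored relative to DMSO.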

[13] = target: Aryl hydrocarbon receptor (Homo sapiens) (UniProt P35869); experiment: ATG_Ahr_CIS: Attagene CIS-FACTORIAL HepG2 Assay for human Aryl Hydrocarbon Receptor (Ahr) (AID 2282930); conditions: HepG2 AhR cis-factorial reporter transcription; actives raise or lower the signal
Procedure, shortened: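 HepG2, transient MRTU (cis) transfection, 24 h exposure. RNA → cDNA → PCR → 6-FAM primer extension → HpaI 2 h 37 C → CE. Fit: bidirectional, DMSO baseline.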

[14] = ATG_AP_1_CIS: Attagene CIS-FACTORIAL HepG2 Assay for human Activator Protein 1 (AP-1) (AID 2282931); conditions: HepG2 Attagene cis-factorial AP-1 reporter mRNA; actives raise or lower the signal
Procedure, shortened: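 After 24 h incubation with test chemical, RNA from transfected HepG2 cells was reverse-transcribed, amplified, fluorescently labelled and digested before capillary electrophoresis. Reporters were driven by cis-regulatory promoters; activity fitted bidirectionally versus DMSO.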

[15] = ATG_AP_2_CIS: Attagene CIS-FACTORIAL HepG2 Assay for human Activator Protein 2 (AP-2) (AID 2282932); conditions: HepG2 AP-2 cis-reporter, Attagene transcription factor profiling; actives raise or lower the signal
Procedure, shortened: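 HepG2, transient MRTU transfection, cis-regulated reporters; 24 h compound exposure; RNA isolated, RT-PCR, 6-FAM labelling, HpaI digest, CE fluorescence. DMSO = negative control/baseline, bidirectional fit.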

[16] = ATG_BRE_CIS: Attagene CIS-FACTORIAL HepG2 Assay for human Bone Morphogenetic Protein (BMP) Response Element (BRE) (AID 2282933); conditions: HepG2 BMP response element reporter, Attagene transcription factor profiling; actives raise or lower the signal
Procedure, shortened: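 Fluorescence-labelled reporter cDNA fragments, separated by capillary electrophoresis, gave the signal for this component of a 52-readout multiplex. HepG2 cells were transfected, exposed to chemicals for 24 h, and compared with DMSO using bidirectional fitting.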

[17] = target: Retinoic acid receptor alpha (Homo sapiens) (UniProt P10276); experiment: ATG_DR5_RAR_CIS: Attagene CIS-FACTORIAL HepG2 Assay for human Retinoic Acid Receptor Alpha (RARE), DR5 submotif (AID 2282934); conditions: HepG2 Attagene cis-factorial RARE DR5 reporter, mRNA; actives raise or lower the signal
Procedure, shortened: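 HepG2, transient cis-reporter transfection, 24 h exposure. mRNA readout: RT-PCR, FAM label, HpaI cut, capillary electrophoresis. DMSO baseline, gain/loss fitting.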

[18] = APR_HepG2_NuclearSize_72hr: Apredica 72-hour HepG2 Assay for Nuclear Size (AID 2282925); conditions: high-content imaging, actives raise or lower the signal
Procedure, shortened: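 HepG2; cpd 0.39–200 uM, 10 conc, duplicate; 72 h; DMSO 0.5% v/v; fix 3.7% formaldehyde 30 min RT; Triton permeabilization; Hoechst 2 ug/mL; HCS imaging 20x; nuclear diameter; gain/loss fit vs DMSO.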

[19] = APR_HepG2_MitoMass_72hr: Apredica 72-hour HepG2 Assay for Mitochondrial Mass (AID 2282924); conditions: high-content imaging, actives raise or lower the signal;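 also: MitoTracker Red CMXRos stain intensity per cell imaged as mitochondrial mass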
Procedure, shortened: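 HepG2, 72 hr cmpd, 10 conc 0.39–200 uM in dup, DMSO 0.5% v/v. MitoTracker Red CMXRos 250 nM 30 min pre-fix; formaldehyde 3.7% fix 30 min RT. HCS imaging, gain/loss fit vs DMSO.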

Measured: AC50

CCAAT/enhancer-binding protein beta (Homo sapiens), sequence (P17676 whole entry, looked up): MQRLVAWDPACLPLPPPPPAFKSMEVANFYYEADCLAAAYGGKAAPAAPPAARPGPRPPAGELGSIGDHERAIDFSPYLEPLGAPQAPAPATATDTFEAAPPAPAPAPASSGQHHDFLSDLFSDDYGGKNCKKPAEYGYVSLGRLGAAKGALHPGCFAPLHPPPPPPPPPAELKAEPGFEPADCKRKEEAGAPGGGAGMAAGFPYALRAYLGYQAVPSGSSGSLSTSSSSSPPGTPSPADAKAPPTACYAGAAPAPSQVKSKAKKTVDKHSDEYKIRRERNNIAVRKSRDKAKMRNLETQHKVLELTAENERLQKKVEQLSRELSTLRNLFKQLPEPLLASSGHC
Aryl hydrocarbon receptor (Homo sapiens), sequence (P35869 whole entry, looked up): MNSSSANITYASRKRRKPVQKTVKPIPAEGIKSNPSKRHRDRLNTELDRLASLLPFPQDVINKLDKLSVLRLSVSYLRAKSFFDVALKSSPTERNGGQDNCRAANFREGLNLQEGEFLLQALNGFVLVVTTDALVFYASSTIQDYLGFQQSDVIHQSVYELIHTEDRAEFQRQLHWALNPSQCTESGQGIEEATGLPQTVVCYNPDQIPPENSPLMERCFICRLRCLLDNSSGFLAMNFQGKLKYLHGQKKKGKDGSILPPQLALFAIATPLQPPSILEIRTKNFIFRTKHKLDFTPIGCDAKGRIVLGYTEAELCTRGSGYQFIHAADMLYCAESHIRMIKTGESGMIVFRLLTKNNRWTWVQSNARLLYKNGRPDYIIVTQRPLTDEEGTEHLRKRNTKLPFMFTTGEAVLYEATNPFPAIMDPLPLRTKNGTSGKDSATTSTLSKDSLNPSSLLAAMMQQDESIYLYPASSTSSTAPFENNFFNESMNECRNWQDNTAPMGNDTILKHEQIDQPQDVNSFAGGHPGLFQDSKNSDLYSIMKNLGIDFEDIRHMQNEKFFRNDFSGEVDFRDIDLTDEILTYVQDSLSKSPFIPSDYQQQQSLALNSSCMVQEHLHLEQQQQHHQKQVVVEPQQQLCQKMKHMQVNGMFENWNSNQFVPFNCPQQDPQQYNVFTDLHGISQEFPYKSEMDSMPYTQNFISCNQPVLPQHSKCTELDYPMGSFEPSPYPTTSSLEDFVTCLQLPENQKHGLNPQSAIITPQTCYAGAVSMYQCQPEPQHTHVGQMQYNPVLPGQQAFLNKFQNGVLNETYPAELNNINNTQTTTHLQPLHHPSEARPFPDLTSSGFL
Retinoic acid receptor alpha (Homo sapiens), sequence (P10276 whole entry, looked up): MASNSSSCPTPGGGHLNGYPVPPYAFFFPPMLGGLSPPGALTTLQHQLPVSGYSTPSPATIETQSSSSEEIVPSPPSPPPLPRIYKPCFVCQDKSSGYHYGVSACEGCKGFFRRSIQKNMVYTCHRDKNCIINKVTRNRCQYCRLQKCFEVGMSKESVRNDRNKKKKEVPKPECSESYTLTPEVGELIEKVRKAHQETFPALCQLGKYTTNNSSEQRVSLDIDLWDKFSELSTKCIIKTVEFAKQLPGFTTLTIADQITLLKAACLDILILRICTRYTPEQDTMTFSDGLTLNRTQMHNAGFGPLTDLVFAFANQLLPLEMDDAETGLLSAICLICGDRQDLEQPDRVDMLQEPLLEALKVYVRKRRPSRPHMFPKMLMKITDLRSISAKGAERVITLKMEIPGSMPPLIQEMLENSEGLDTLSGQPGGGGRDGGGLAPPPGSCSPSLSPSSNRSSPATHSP

CC(=O)Oc1ccccc1C(=O)O
active: [14] 61.1 µM
not listed: [18] | [19]
inactive: all other assays above

CC1(C)CC(N=C=O)CC(C)(CN=C=O)C1 (stereo not drawn)
active: [2] 101 µM | [4] 93.1 µM | [6] 101 µM
not listed: [16] | [19]
inactive: all other assays above

O=[N+]([O-])C(CO)(CO)CO
active: [1] 107 µM | [2] 118 µM | [4] 105 µM | [7] 112 µM | [8] 119 µM | [13] 68.9 µM
not listed: [9] | [16] | [19]
inactive: all other assays above

CCNc1cccc(C)c1
not listed: [9] | [10] | [18]
inactive: all other assays above

CCCCC(CC)COC(=O)CC(C(=O)OCC(CC)CCCC)S(=O)(=O)O (stereo not drawn)
active: [1] 141 µM | [2] 108 µM | [3] 112 µM | [4] 80.8 µM | [6] 102 µM | [8] 103 µM
not listed: [10]
inactive: all other assays above

Cc1nc(C)nc(N2C[C@@H](C)N(c3ccnc([C@@H](C)O)n3)[C@@H](C)C2)n1
active: [14] 23.1 µM
not listed: [9] | [16] | [18]
inactive: all other assays above

Oc1ccc2ccccc2c1N=Nc1ccccc1
active: [1] 0.606 µM | [2] 2.49 µM | [19] 0.0806 µM | [13] 0.0105 µM
not listed: [10] | [18]
inactive: all other assays above

Nc1nc(N)c2nc(CNc3ccc(C(=O)N[C@@H](CCC(=O)O)C(=O)O)cc3)cnc2n1
active: [11] 0.00818 µM | [14] 0.00864 µM
not listed: [6] | [16] | [19]
inactive: all other assays above
